# Experimental data: the supplement of paper PMC12819154, “High-throughput peptide-centric local stability assay extends protein–ligand identification to membrane proteins, tissues and bacteria” (Nature Structural & Molecular Biology, 2025)
# Tests used:
# Assay in all cases: log2 fold change of tryptic peptide abundance, ligand vs vehicle (limited proteolysis) (log2 ratio); higher = more trypsin-susceptible (destabilized)
# UniProt P02918 = molecular target: T1, UniProt P02918; settings: peptide sequence: NSPPQYAGPIR; peptide start residue: 506; ligand concentration: 10 uM; sample: E. coli crude lysate
# T1 sequence (whole entry): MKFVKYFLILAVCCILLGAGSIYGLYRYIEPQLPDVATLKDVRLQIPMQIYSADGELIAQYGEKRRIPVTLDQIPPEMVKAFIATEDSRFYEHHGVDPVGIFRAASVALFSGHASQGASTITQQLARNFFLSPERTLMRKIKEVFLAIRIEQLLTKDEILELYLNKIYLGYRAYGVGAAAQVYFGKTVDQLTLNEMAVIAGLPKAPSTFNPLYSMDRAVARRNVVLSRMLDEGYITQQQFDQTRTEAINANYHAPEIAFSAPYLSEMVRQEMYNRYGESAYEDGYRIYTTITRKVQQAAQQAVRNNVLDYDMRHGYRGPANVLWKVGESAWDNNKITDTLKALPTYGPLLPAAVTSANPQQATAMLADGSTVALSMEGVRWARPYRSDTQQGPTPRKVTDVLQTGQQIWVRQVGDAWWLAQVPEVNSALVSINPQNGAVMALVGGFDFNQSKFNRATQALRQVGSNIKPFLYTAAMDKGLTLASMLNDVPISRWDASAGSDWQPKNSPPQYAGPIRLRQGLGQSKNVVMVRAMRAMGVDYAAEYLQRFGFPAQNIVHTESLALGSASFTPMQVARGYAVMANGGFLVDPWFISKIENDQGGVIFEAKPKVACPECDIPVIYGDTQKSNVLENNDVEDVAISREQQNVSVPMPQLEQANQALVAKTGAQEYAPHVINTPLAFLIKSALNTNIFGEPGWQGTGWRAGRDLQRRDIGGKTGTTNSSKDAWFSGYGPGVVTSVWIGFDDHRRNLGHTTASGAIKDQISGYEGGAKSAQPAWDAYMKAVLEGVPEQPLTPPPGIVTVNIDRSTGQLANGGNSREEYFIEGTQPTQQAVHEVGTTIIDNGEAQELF
# UniProt P02919 = molecular target: T2, UniProt P02919; settings: peptide sequence: QPNGQVWSPQNDDRR; peptide start residue: 542; ligand concentration: 10 uM; sample: E. coli crude lysate
# T2 sequence (whole entry): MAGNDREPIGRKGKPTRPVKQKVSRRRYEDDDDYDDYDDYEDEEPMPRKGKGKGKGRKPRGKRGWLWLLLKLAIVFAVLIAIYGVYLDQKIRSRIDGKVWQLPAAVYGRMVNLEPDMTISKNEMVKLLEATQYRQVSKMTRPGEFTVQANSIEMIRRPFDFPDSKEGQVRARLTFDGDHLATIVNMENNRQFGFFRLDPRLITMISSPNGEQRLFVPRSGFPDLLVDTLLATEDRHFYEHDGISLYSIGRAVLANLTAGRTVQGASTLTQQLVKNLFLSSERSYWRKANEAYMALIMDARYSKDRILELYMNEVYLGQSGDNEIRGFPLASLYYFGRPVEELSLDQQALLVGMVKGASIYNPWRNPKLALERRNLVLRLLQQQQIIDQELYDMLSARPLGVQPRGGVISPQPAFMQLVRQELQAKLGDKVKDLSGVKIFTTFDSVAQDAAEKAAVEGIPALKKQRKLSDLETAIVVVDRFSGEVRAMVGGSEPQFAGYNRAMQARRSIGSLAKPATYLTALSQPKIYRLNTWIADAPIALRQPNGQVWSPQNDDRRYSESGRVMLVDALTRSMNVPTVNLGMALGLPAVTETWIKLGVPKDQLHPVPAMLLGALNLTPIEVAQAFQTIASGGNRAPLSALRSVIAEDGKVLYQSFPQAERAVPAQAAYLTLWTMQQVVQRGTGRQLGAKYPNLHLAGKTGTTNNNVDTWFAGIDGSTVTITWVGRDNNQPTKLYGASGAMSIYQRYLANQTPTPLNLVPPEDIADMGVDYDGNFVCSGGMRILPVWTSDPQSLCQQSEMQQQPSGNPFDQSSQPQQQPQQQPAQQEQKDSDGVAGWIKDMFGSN
# UniProt P24228 = settings: peptide sequence: AGLHQAGVDGK; peptide start residue: 403; ligand concentration: 10 uM; sample: E. coli crude lysate
# UniProt P77754 = molecular target: T3, UniProt P77754; settings: peptide sequence: DLNLTDAQK; peptide start residue: 54; ligand concentration: 10 uM; sample: E. coli crude lysate
# T3 sequence (whole entry): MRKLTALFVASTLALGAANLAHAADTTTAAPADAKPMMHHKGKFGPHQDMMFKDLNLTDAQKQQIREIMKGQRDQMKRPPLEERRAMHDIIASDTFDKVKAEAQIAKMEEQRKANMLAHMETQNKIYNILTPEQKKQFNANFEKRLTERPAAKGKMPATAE
# UniProt P24228, sequence (P24228 whole entry): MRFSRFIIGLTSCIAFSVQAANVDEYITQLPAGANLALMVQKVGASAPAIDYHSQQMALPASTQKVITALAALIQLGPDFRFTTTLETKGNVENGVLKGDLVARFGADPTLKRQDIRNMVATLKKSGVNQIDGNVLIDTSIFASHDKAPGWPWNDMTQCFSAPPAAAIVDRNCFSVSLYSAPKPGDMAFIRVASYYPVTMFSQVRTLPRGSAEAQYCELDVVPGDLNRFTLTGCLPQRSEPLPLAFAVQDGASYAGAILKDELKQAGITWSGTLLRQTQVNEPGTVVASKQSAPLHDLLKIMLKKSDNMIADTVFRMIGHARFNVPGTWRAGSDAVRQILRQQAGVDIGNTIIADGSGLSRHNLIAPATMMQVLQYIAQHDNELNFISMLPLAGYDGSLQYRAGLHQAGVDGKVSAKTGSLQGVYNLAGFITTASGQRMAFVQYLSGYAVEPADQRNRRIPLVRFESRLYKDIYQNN
smiles,measurement,setting,value
CC1(C)S[C@@H]2[C@H](NC(=O)[C@H](N)c3ccccc3)C(=O)N2[C@H]1C(=O)O [ampicillin],log2 fold change,UniProt P02918,-1.56
same,log2 fold change,UniProt P02919,1.86
same,log2 fold change,UniProt P24228,-3.07
same,log2 fold change,UniProt P77754,-0.675
